Test results as given in the supplement of paper PMC10338343.
± gives the standard deviation.

How the values were obtained:
[1] = tested on: MILI (PIWIL2) piRISC loaded with L1MC piRNA (26 nt); experiment: pre-steady-state target cleavage rate (min^-1); guide: L1MC piRNA 5'p-UAACUAAAUACUAUGCAAGCUGUAGG; higher = faster piRNA-guided slicing of the target;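 further: 1 nM active piRISC with 0.1 nM target library at 33 °C single turnover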
In short: (§1)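 The pre-steady-state cleavage rate was calculated from a burst-and-steady-state fit. Data came from Cleave-'n-Seq, in which […] transcribed, DNA-blocked target RNA library was mixed with 1 nM active affinity-purified piRISC carrying one synthetic guide, with or without 500 nM GTSF1 partner protein, in HEPES–potassium acetate buffer at 33 °C for 0–8 or 0–960 min. Uncleaved targets were sequenced and normalised to depth and to weakly complementary targets, three trials were pooled, and k3 was capped at 0.0001 min^-1.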

[2] = tested on: EfPiwi piRISC loaded with L1MC piRNA (26 nt); experiment: pre-steady-state target cleavage rate (min^-1); auxiliary factor: 500 nM Ephydatia muelleri Gtsf1; guide: L1MC piRNA 5'p-UAACUAAAUACUAUGCAAGCUGUAGG; MIWI and MILI are mouse PIWI proteins and EfPiwi is from a freshwater sponge; tags in brackets are library labels; higher = faster piRNA-guided slicing of the target
In short: as §1

[3] = auxiliary factor: 500 nM mouse GTSF1
[4] = auxiliary factor: none (no GTSF1)

| Sequence | pre-steady-state target cleavage rate [1, 3] | pre-steady-state target cleavage rate [1, 4] | pre-steady-state target cleavage rate [2] |
| --- | --- | --- | --- |
| UCCUGCUACAGCUUGCAUGGUAUUUAGUUA | 0.334 ± 0.018 | 0.0121 ± 0.0029 | 0.0201 ± 0.0061 |
| UCCUGGAACUAGCUUGCAUAGUAUUUAGUUA | 0.132 ± 0.021 | 0.00841 ± 0.0027 | 0.0126 ± 0.0045 |
| UCCUCCUACAGCUUGCAUAGAUAUUUAGUUA | 0.0178 ± 0.0058 | 0.00345 ± 0.0022 | 0.00501 ± 0.0032 |
| UCCUGGUACAUCUUGCAUAGUAUUUAGUUA | 0.237 ± 0.018 | 0.00962 ± 0.0032 | 0.0254 ± 0.01 |
| UCCUCCUACAGCUAGCUUAGUAUUUAGUUA | 0.206 ± 0.017 | 0.00491 ± 0.0019 | 0.00997 ± 0.0038 |
| UCCUGGAUGAGCUAUGCAUAGUAUUUAGUUA | 0.202 ± 0.013 | 0.0126 ± 0.0025 | 0.0256 ± 0.0076 |
| UCCUGCUAGACCUUGCAUAGUAUUUAGUUA | 0.171 ± 0.02 | 0.00811 ± 0.0031 | 0.00526 ± 0.0023 |
| UCCUGCUACAGCUUGCAUAGUAUUUGAGUUA | 0.135 ± 0.02 | 0.00331 ± 0.0024 | 0.0068 ± 0.0022 |
| UCCUCCUACAGCUUGCAUAGUAUUUAGUA | 0.177 ± 0.021 | 0.00474 ± 0.0025 | 0.00701 ± 0.0026 |
| UCCUGGAUGUCCUUGCCUAGUAUUUAGUUA | 0.0522 ± 0.0084 | 0.00452 ± 0.002 | 0.00345 ± 0.002 |
| UCCUGGUUCAGCUUGCAUAGUAUUUUGUUA | 0.16 ± 0.03 | 0.00444 ± 0.0036 | 0.00528 ± 0.0032 |
| UCCUCCUACAGCUUGCUAAGUAUUUAGUUA | 0.17 ± 0.012 | 0.00586 ± 0.0019 | 0.00593 ± 0.0039 |
| UCCUGGUACAGCUUGAAUAGUAUUUAGUUA | 0.302 ± 0.055 | 0.00915 ± 0.0046 | 0.0053 ± 0.0028 |
| UCCUGGAAGAGCUUGCAUAGUUUUUAGUUA | 0.0486 ± 0.011 | 0.004 ± 0.0023 | 0.00316 ± 0.003 |
| UCCUCCUACACCUUGCAAAGUAUUUAGUUA | 0.118 ± 0.015 | 0.00739 ± 0.0022 | 0.0172 ± 0.007 |
| UCCUCCUACAGGAAGCAUAGUAUUUAGUAA | 0.247 ± 0.018 | 0.00328 ± 0.0023 | 0.00397 ± 0.0031 |
| UCCUGGUACAGCUUGUCAUAGUAUUUAGUUA | 0.19 ± 0.018 | 0.0068 ± 0.003 | 0.00651 ± 0.0024 |
| UCCUGGAUCAGCUUGUAUAGUAUUUAGUUA | 0.301 ± 0.015 | 0.0104 ± 0.0028 | 0.104 ± 0.021 |
| UCCUGGUAGAGCUUGCAUUGUAUUUAGUUA | 0.18 ± 0.015 | 0.00645 ± 0.0026 | 0.00786 ± 0.0033 |
| UCCUGGUACCGCUUGCAUAGUAUUUAGUUA | 0.293 ± 0.037 | 0.0123 ± 0.0052 | 0.00412 ± 0.0035 |
